Outcome data for 110 molecules are collected here from PubChem BioAssay AID435019 (Southern Research Specialized Biocontainment Screening …, 2010).

The campaign covered roughly 2,300 compounds. About 1,200 (52%) were called active. The rule behind the calls is not given here. So high a share suggests a set chosen from earlier hits. The list shows a part of the results. Results with a measured potency or affinity are listed apart.

This assay in a line: mammalian cell cytotoxicity, dose response, cytotoxicity control for M. tuberculosis inhibitor project (AID 435019).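 Note: lower values mean fewer viable cells so more cytotoxicity.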 The conditions noted are these: cytotoxicity counter-screen; series mostly up to 40 µM. In general terms: A counterscreen serves to expose hits that act by an unwanted route or on another target.
In the case of `Cc1ccc(C)c(C2C(=O)c3ccccc3C2=O)c1`, the molecule was classed as inactive.
The entry for `NN(Cc1ccccc1)C(=S)Nc1ccc(Cl)c(Cl)c1` is “inactive”; for `C=C(C)C1Cc2c(C)nn(-c3nc(C)cc(C)n3)c2C1` (stereo not given) it is “inactive”.
Turning to `O=C(/C=C/c1ccccc1)N1CCN(CCN2C(=O)c3cccc4cccc(c34)C2=O)CC1`, the molecule was called inactive.
On to `COc1ccc(C(=O)NNc2ccccc2)cc1OC`, for which the call was inactive.
Consider `O=C(CSC1=Nc2ccccc2C2=NC(c3ccccc3)C(=O)N12)NC1CCCCC1` (stereo not given), for which the call was inactive.
The entry for `CN1C(=O)CC(c2ccccc2)C1=O` (stereo not given) is “inactive”; for `c1ccc(NNC2=NCCCCC2)cc1` it is “inactive”.
For `COC(=O)c1ccc(NC(=S)NC(=O)C2CCC2)cc1`, the call was inactive.
With `COc1cc(/C=C/c2cc[n+](C)cc2)ccc1OCC(=O)Nc1ccc(Cl)c(Cl)c1`, the molecule was classed as inactive.
Consider `CC1(c2ccc(Cl)c(Cl)c2)NC(=S)N2C1NC(=S)N2c1ccccc1` (stereo not given), for which the molecule was classed as inactive.
The entry for `Cc1cc(-c2ccc(Cl)cc2)c2cnn(C(C)C)c2n1` is “inactive”; for `Cc1ccc(-c2nc3ccsc3c(=O)o2)cc1` it is “inactive”; for `COC(=O)C(C)Oc1ccc(-c2nccc(-c3ccccn3)n2)cc1` (stereo not given) it is “inactive”.
The entry for `CCCCSCCCNC(=O)c1cn(CC)c2ccc(S(=O)(=O)N3CCOCC3)cc2c1=O` is “inactive”; for `COc1ccc(C(=O)C[n+]2ccc3c(c2)nc(-c2cc(OC)c(OC)cc2OC)n3C)cc1` it is “inactive”.
`Nc1nc(CN2CCN(c3ccccc3F)CC2)nc(N2CCCc3ccccc32)n1`: the result was inactive.
For the molecule `CCCc1cc(-c2nc(-c3ccc(Br)cc3)cs2)ccn1`, the molecule was called inactive.
The entry for `CC(=O)c1cccc(NC(=O)C2C3C=CC(C3=C(c3ccccc3)c3ccccc3)C2C(=O)O)c1` (stereo not given) is “inactive”; for `CCOc1ccc(NC(=O)CSc2nc(O)c(C)c(=O)n2-c2ccc(F)cc2)cc1` it is “inactive”; for `COc1cccc(C(=O)NC2CC3CCCC(C2)N3CC(=O)Nc2ccc(N(C)C)cc2)c1` (stereo not given) it is “inactive”.
The entry for `Cc1ccc2c(c1)c1c3n2CCN=C3CCC1` is “inactive”; for `CC(C)Nc1nc(NC(C)C)nc(N(C)N)n1` it is “inactive”.
The entry for `CCOc1cccc(C=Nc2cc(C)cc(C)c2O)c1O` is “inactive”.
`O=[N+]([O-])c1ccc(-c2ccc(/C=N/c3c(-c4ccco4)nc4ccccn34)o2)cc1`: the result was inactive.
The entry for `O=[N+]([O-])c1cc(-c2ccc(/C=N\n3cnnc3)o2)cc([N+](=O)[O-])c1` is “inactive”; for `CCCCCC1CC(CC(=O)NC(=S)Nc2ccc([N+](=O)[O-])cc2)C(=O)O1` (stereo not given) it is “inactive”.
Consider `COc1ccc(-c2ccc(C#N)c(SCC(=O)OCc3ccccc3)n2)cc1OC`, for which the molecule was called inactive.
The entry for `CCOC(=O)C(C)Sc1ncnc2c1nnn2-c1ccc(F)cc1` (stereo not given) is “inactive”; for `CC1(C)C2CCC1(C)C(OCC[N+](C)(C)CC(=O)OC1CCCCC1)C2` (stereo not given) it is “inactive”; for `CC(=O)CCSc1ncnc2sc(-c3ccccc3)cc12` it is “inactive”.
On to `Nn1c(SCc2ccccc2)nc2ccccc21`, for which the outcome was inactive.
The entry for `COC(=O)CCc1nc2c(C#N)c(-c3ccc(Cl)cc3)ccn2n1` is “inactive”; for `CC(C)(C)c1ccc(OCCCC(=O)NC2=NCCS2)cc1` it is “inactive”; for `CCOC(=O)c1sc2nc(C)nc(SC(C)C(=O)N(C)c3ccccc3)c2c1C` (stereo not given) it is “inactive”.
Take `O=C(CCCC(=O)OCC(=O)c1cccs1)Nc1ccc(Oc2ccccc2)cc1`: the outcome was inactive.
The entry for `CCc1cc2c(=O)n(C(C)C(=O)OC3CCCCC3)cnc2s1` (stereo not given) is “inactive”; for `Cc1ccc(S(=O)(=O)NNC(=O)c2cc([N+](=O)[O-])c(C)c([N+](=O)[O-])c2)cc1` it is “inactive”.
The entry for `COc1ccc(N(CC(=O)Nc2ccccc2C(N)=O)S(=O)(=O)c2ccc(C)c([N+](=O)[O-])c2)cc1` is “inactive”.
As for `CCc1cccc2c(=O)c(C(=O)N3CCOCC3)c[nH]c12`, the result was inactive.
Take `COc1ccc(N=Cc2ccc(CNS(=O)(=O)c3ccc(Cl)cc3)o2)cc1`: the outcome was inactive.
The entry for `CN(C)c1ccc(CNC2C3CC4CC(C3)CC2C4)cc1` (stereo not given) is “inactive”; for `CCCCCCCCCCNC(=O)C(=O)Nc1ccccn1` it is “inactive”; for `CCOc1ccccc1NC(=O)C12CC3CC(C1)CC(c1ccc(C)cc1)(C3)C2` it is “inactive”.
The entry for `C[C@H](O)[C@H](O)[C@H]1CNc2nc(N)[nH]c(=O)c2N1` is “inactive”; for `Cc1cc(C)cc(NC(=O)CCc2ccc(C)o2)c1` it is “inactive”.
As to `Cc1cc(C(=O)COC(=O)C2=COCCO2)c(C)n1-c1cccc(F)c1`, the call was inactive.
For `O=C(NC1CCCCC1)C1CC(=O)N(c2cccc([N+](=O)[O-])c2)C1` (stereo not given), the molecule was classed as inactive.
Regarding `CC(=O)OC1=Cc2c(ccc3ccc(=O)oc23)OC1(C)C`, the molecule was classed as inactive.
The entry for `COc1ccc(/C(O)=C/Sc2nnc(Cc3ccccc3)o2)cc1` is “inactive”; for `COc1ccc(NCc2nnc(SCC(=O)c3ccc(OC)cc3)o2)cc1` it is “inactive”; for `Nc1ccc2c(c1)nnn2-c1ccccc1` it is “inactive”.
For the molecule `COc1cc(/C=C(\C#N)c2nc3c(s2)CC(C)CC3)ccc1O` (stereo not given), the call was inactive.
Consider `CCC[C@@H]1C[C@@H](C(=O)NC(C(C)Cl)[C@H]2O[C@H](SC)[C@H](O)[C@@H](O)[C@H]2O)N(C)C1` (stereo not given in full), for which the molecule was classed as inactive.
As for `Nc1ccc(Oc2ccc3c(c2)OCO3)cc1`, the outcome was inactive.
The entry for `O=C1NN(c2ccc(Br)cc2)C(=O)/C1=C\c1ccc(O)cc1O` is “inactive”; for `COc1ccccc1NC(=O)CN1CCN(CC(=O)Nc2ccc3c(c2)OCO3)CC1` it is “inactive”; for `C=CCOc1ccc(C2=NOC(C(=O)Nc3ccc4c(c3)OCCO4)C2)cc1` (stereo not given) it is “inactive”.
The entry for `Nc1ncc2[nH]cnc2n1` is “inactive”; for `C[C@]12C=CC(=O)C=C1CC[C@@H]1C2=CC[C@]2(C)[C@@H](C(=O)CN3CCN(c4cc(N5CCCC5)nc(N5CCCC5)n4)CC3)CC[C@@H]12` it is “inactive”.
With `COc1ccc(/C=N/Nc2nncn2N)cc1Br`, the outcome was inactive.
For `CCOC(=O)CSc1snnc1-c1ccccc1`, the call was inactive.
The entry for `CCc1ccc(CCOc2ccc(CC3SC(=O)NC3=O)cc2)nc1` (stereo not given) is “inactive”; for `Cc1cc(C)n(C(=O)c2ccc([N+](=O)[O-])cc2[N+](=O)[O-])n1` it is “inactive”; for `Cc1ccc(NC(=O)c2ccc(CSc3nnc(C)s3)cc2)c(C)c1` it is “inactive”.
For `COC(=O)c1cc(NC(=O)c2c(F)c(F)c(F)c(F)c2F)cc(C(=O)OC)c1`, the result was inactive.
The entry for `C=CC[n+]1ccn(-c2nc3ccccc3nc2[N-]S(=O)(=O)c2cccs2)c1` is “inactive”; for `C/C(CC(=O)Nc1ccc2c(c1)OCCO2)=N\NC(=O)c1ccccc1F` it is “inactive”; for `N#CC(C(=O)NCc1ccco1)c1nc2ccccc2nc1N1CCOCC1` (stereo not given) it is “inactive”.
As to `CCOC(=O)C1CCN(c2nc3cc(OC)ccc3cc2C#N)CC1`, the result was inactive.
The entry for `O=C(/C=C\c1cccs1)N1CCN(Cc2ccc3c(c2)OCO3)CC1` is “inactive”; for `COC(=O)C1CC(=O)N(c2ccc(OCc3ccccc3Cl)cc2)C1` (stereo not given) it is “inactive”.
The entry for `CCCn1nnc(NC(=O)COc2ccc(CC)cc2)n1` is “inactive”; for `CCOC(=O)c1cnc2ccc(OCC)cc2c1N1CCN(c2ccccc2)CC1` it is “inactive”.
The entry for `CCOC(=O)c1cc(-c2ccccc2)nc2c1c(C)nn2-c1ccccn1` is “inactive”; for `COc1ccc(OCc2nnc3n2N=C(c2ccccc2)C(CC(=O)O)S3)cc1` (stereo not given) it is “inactive”.
As for `CCOc1ccc(C2=Nc3ccc(Br)cc3C(c3ccc(N4CCOCC4)cc3)=NN2)cc1`, the call was inactive.
The entry for `Cc1ccsc1/C=C1\SC(N2CCOCC2)=NC1=O` is “inactive”.
On to `Cc1nc(S/C(=C/c2ccc(-c3ccc(Cl)cc3)o2)C(=O)O)n[nH]1`, for which the outcome was inactive.
The entry for `CSCCC(=O)N1CCCC(CNC(=O)c2ccc(-c3ccccc3)cc2)C1` (stereo not given) is “inactive”; for `Cc1cc(C)c(C(N)=O)c(SCC(=O)c2ccc(Cl)cc2)n1` it is “inactive”; for `CCC(=O)c1ccc(OCC(=O)OCC(=O)c2cc(C)n(C3CC3)c2C)cc1` it is “inactive”.
In the case of `COc1ccc2c(c1)CC/C(=C\C=C\c1ccccc1OC)C2=O`, the outcome was inactive.
Turning to `COc1ccc(N=Cc2c[nH][nH]c2=O)cc1`, the molecule was called inactive.
With `O=S(=O)(Nc1ccn(-c2ccccc2)n1)c1ccc(Br)cc1`, the result was inactive.
Consider `CCC(C)OC(=O)C(C)Oc1ccc(-c2ccccc2)cc1` (stereo not given), for which the result was inactive.
Turning to `O=c1ccn(-c2ccccc2)[nH]1`, the molecule was classed as inactive.
The entry for `Cc1ccc(NC(=O)CNCc2cccs2)cc1Br` is “inactive”.
The entry for `O=C(c1cccc([N+](=O)[O-])c1)N1CCN(c2ccc(N3CCOCC3)nn2)CC1` is “inactive”; for `CCOP(=O)(OCC)/C(=C/N1CCCCC1)NC(=O)c1ccccc1` it is “inactive”.
The entry for `Cc1nnc(SCc2ccccc2Cl)n(N)c1=O` is “inactive”; for `Cc1ccccc1CSc1nsc(N)n1` it is “inactive”.
On to `CN(CCCCCCCCCCN(C)C(=O)Oc1cccc([N+](C)(C)C)c1)C(=O)Oc1cccc([N+](C)(C)C)c1`, for which the outcome was inactive.
Turning to `CCOC(=O)c1ccc(Nc2cc3ccccc3c(=O)[nH]2)cc1`, the call was inactive.
The entry for `CCOC(=O)c1ccc(NC(=S)Nc2ccc3[nH]c(=O)[nH]c3c2)cc1` is “inactive”; for `CC(C)(C)OC(=O)NNC(=S)NC1CCCCC1` it is “inactive”; for `CCOC(=O)CNC(=O)c1sc2ncnc(N3CCc4ccccc4C3)c2c1C` it is “inactive”.
The entry for `CCOc1ccc(NC(=O)c2sc3nc(C)nc(N4CCOCC4)c3c2C)cc1` is “inactive”; for `O=C(Nc1ccc(-c2noc(CCc3ccccc3)n2)cc1)c1cccnc1` it is “inactive”.
On to `CCOC(=O)c1nnc(-c2ccccc2)nc1NCc1ccccc1`, for which the outcome was inactive.
The entry for `O=C(OCC(=O)N1CCCCC1)c1cc2ccccc2cc1O` is “inactive”; for `COC(=O)C(CCSC)NC(=O)c1cn(-c2ccc(OC)cc2)c(=O)c2ccccc12` (stereo not given) it is “inactive”; for `COC(=O)CSc1nnc([C@H](CC(C)C)NC(=O)OC(C)(C)C)o1` it is “inactive”.
With `COC(=O)C(C)Oc1ccc(Cc2ncc(C(F)(F)F)cc2Cl)cc1` (stereo not given), the molecule was classed as inactive.
The entry for `CCCCNC(=S)Nc1ccc2cn[nH]c2c1` is “inactive”; for `COC(=O)[C@H](CC(C)C)NC(=O)c1cc2c(cn1)[nH]c1ccccc12` it is “inactive”; for `CCc1nc2ccccc2c(C(=O)Nc2cc(C)ccc2C)c1C` it is “inactive”.
Turning to `O=C(Oc1ccc2ccccc2c1)c1cncc(Br)c1`, the molecule was classed as inactive.
The entry for `N=C1C(c2nc3ccccc3[nH]2)=C(O)CN1NC(=O)c1c[nH]c2ccccc12` is “inactive”.
Turning to `CCCCn1c(N)c(N(CC(C)C)C(=O)c2oc3c(Cl)cccc3c2C)c(=O)[nH]c1=O`, the molecule was called inactive.
